What follows are sequences tested against CT47A1 (assay: pooled miR-30 sensor sort-seq; sequence = guide strand). Conditions: shRNA.
Further: reference of the scale not given here.

Row | Sequence | sensor-assay potency score (higher = more potent)
1 | TGTTCTTTCTCTTCCTCGCCTG | 0.234
2 | TTCCTCGCCTGCAGCATCTTGG | -0.775
3 | TGCATCCTTCTCTTTTTCTTGT | -0.624
4 | TTCTCTATGAGGATGTGGTCGT | 0.0532
5 | TTGACGGTTCTCTATGAGGATG | -1.48
6 | ATTTAGTGACTTCCTCTGGGGC | -0.669
7 | TATCTGAGTCCTCCTCGGCGCT | -1.49
8 | TTGTTCTTTCTCTTCCTCGCCT | 0.277
9 | TCACCTTGTTTTCTGCATCCTT | 0.106

What follows are sequences tested against CTBP2 in the same assay as above. Conditions: shRNA.

Row | Sequence | sensor-assay potency score (higher = more potent)
10 | TAAAATATGACGCTGAATCCAA | -0.138
11 | TTCGGGGCATCTTTCAACGGAC | -0.791
12 | TTGCTGGTCTATTACTGACCAA | -0.982
13 | TTCGTTGAGATTGCAGTGCAAG | -1.27
14 | TTGCTTGCTGGTCTATTACTGA | -0.788
15 | TAGAGTCCGCTGTCTCTTCCAC | -0.12
16 | TTGTGAGTCACTGGGATGCCTC | -1.08
17 | TCGCTGTCTCTTGACTTTGTGC | -1.38
18 | TTTCCTGCGTCGACTGCGCGTC | -0.459
19 | TAAGGCTTTCTCGTCCACCAGG | -0.686
20 | ACAAATTCTGTCCAATCGCTGT | -0.83
21 | TTGCAGTGCAAGGAGACGCAGT | -0.883
22 | TTATGTTCGTTGAGATTGCAGT | -0.485
23 | AATCGCTGTCTCTTGACTTTGT | 0.0201
24 | TTGAGATTGCAGTGCAAGGAGA | -0.597
25 | AATTTCTTAAGCTTTCTGGGAT | 0.0586
26 | TACCTTCACAAATTCTGTCCAA | -0.0172
27 | TTCGTTTAGAACCTTCTCGTGG | -0.189
28 | TCGTTTAGAACCTTCTCGTGGA | 0.661
29 | TTCTGTCCAATCGCTGTCTCTT | -0.623
30 | TATCCGCACGATCACTCTCAGG | -1.62
31 | TATGGTAAAGTCATTGATGAGG | -1.17
32 | TGCTGGTCTATTACTGACCAAG | -1.63

The sequences below were run against CTCFL in the same assay as above. Conditions: shRNA.

Row | Sequence | sensor-assay potency score (higher = more potent)
33 | TTGAATTTGAAACTGTGAGAAC | -1.1
34 | TTGTATAAAAACATTTGTCTTT | -0.651
35 | TATCCTGCAACTCCACAGCTTC | -1.14
36 | TTTGGGGACATTTTCGCCGTGT | -0.126
37 | TAAAGGTGAACCTTGCTCCTAT | 0.214
38 | TTTAGAAGTTGCTTCTGTCGGA | 0.605
39 | TTATTTTCTAGTCTAATCTAGT | -0.371
40 | TTGAGGAGCATTTCACACCTTA | 0.0619

— the OligoGym collection
